A selection: hits, their analogues and other compounds. The true share with any hit is near 9.3%.
Sm TGR inh – blocks Schistosoma mansoni thioredoxin glutathione reductase | Q962Y6 | AID 485364 | 360,000 compounds, 3% hits | purified TGR, DTNB reduction, TNB absorbance 405 nm | Potency, µM (doses to about 114 µM), for the others: at the highest dose activity change, negative = inhibition, actives largely listed as inhibitors; further: potency means the concentration at half of the fitted maximal effect; nearly all actives have a fitted effect of over 60% in size
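TGR 20 nM + NADPH 100 uM (dispensed conc.), cpd preinc 15 min RT; start with NADPH (500 uM addition) then DTNB (15 mM addition). Kinetic TNB absorbance, 405 nm filter. Four-parameter Hill fit across titration.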
FMDV antiviral – blocks foot and mouth disease virus | FMDV antiviral cell-based qHTS | Potency, µM (doses to about 57.9 µM), without a hit: at the highest dose activity change, negative = inhibition, actives largely listed as inhibitors | 410,000 compounds, 1.2% hits | AID 1159524; calls by dose curve; tested in HEK293T cells; further: read-out not given here; potency means the concentration at half of the fitted maximal effect; nearly all actives have a fitted effect of over 45% in size
VACV mCherry inh – vaccinia inhibition (mCherry reporter); Vaccinia virus mCherry reporter infection, fluorescence; Potency, µM (doses to about 36.5 µM), for inactives: at the top dose activity change, negative = inhibition, hits mostly inhibitors; 310,000 compounds, 0.63% hits; calls by dose curve; tested in A549 cells; further: potency means the concentration at half of the fitted maximal effect; nearly all actives have a fitted effect of over 35% in size
HCV inh – blocks hepatitis C virus | Huh7.5.1 HCVcc-Cre infection, luciferase reporter, 44 h | AID 651820 | 340,000 compounds, 3.4% hits | Potency, µM (titrated, usually from 41.8 µM), without a hit: at the highest dose activity change, negative = inhibition, hits mostly inhibitors; further: potency means the concentration at half of the fitted maximal effect
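A cell-based infection assay in which seeded cells (1,000 per well) receive test compound after 4 h, are inoculated with HCVcc-Cre at approximately 0.5 moi, and are incubated 44 h before luminescence detection.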
VACV Venus inh – vaccinia inhibition (Venus reporter). Potency, µM (top dose mostly 36.5 µM), without a hit: at the highest dose activity change, negative = inhibition, hits mostly inhibitors. Vaccinia virus Venus reporter expression, fluorescence. 330,000 compounds, 0.46% hits; calls by dose curve; tested in A549 cells; further: potency means the concentration at half of the fitted maximal effect; nearly all actives have a fitted effect of over 30% in size
HCMV inh – blocks human cytomegalovirus replication; HFF cells, HCMV-luciferase reporter, 72 h; stronger effect = lower value; activity change, negative = inhibition, % at 57.5 µM; 410,000 compounds, 4.5% hits; AID 1259415; in the data active means activity change below about -60%; inconclusive means no clear call, values can overlap the other calls; inactive means above about -39%
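Cell-based, HFFs, 1000 cells/well, 16 h 37C; cpds in DMSO + HCMV-luc, MOI 1 PFU/cell; 72 h 37C; OneGlo luminescence after 5 min RT; norm. to buffer vs Salinomycin 10uM.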
* marks the source's active call; other numbers are inactive results; ! = not active in a repeat; [ ] = another dose, or the depositor's remark. Unless noted, the call rests on the fitted dose curve; in most records, active means well fitted curve in the direction sought with a large enough effect; inconclusive means small, poorly fitted or top-dose-only effect, or another doubt; inactive means no such curve, though single readings can be large; an effect the other way counts as inactive or inconclusive. On the % scale 0 is the no-effect control and ±100 the full control effect.

How did CN1CCC(Oc2ccccc2Sc2ccccc2)CC1 do in these assays?
Sm TGR inh: 1.1%; FMDV antiviral: inconclusive; VACV mCherry inh: inconclusive; HCV inh: inconclusive; VACV Venus inh: inconclusive; HCMV inh: -76.7*

Results for CC(C)[C@H](CN(N=O)[C@@H](Cc1ccccc1)CN(C)N=O)N(CCc1ccccc1)N=O ?
Sm TGR inh: 29.0%; FMDV antiviral: 4.4%; VACV mCherry inh: inactive; HCV inh: inconclusive; VACV Venus inh: -15.0%; HCMV inh: 66.6

Results for Cc1cccc(CS(=O)(=O)c2ncc(Cl)c(C(=O)NCc3ccccc3)n2)c1 ?
Sm TGR inh: 7.94µM*; FMDV antiviral: 31.6µM*; VACV mCherry inh: -18.2%[7.34 µM]; HCV inh: inconclusive; VACV Venus inh: -17.3%[7.34 µM]; HCMV inh: -92.4*

How did Cc1ccc(OCCOc2cccc(C=C3C(=O)NC(=O)NC3=O)c2)c(C)c1 do in these assays?
Sm TGR inh: inconclusive; FMDV antiviral: 14.1µM*; VACV mCherry inh: -12.4%; HCV inh: 14.9%; VACV Venus inh: -8.7%; HCMV inh: 153.2

Results for CCOc1cc(Br)c(C2C(C(=O)OC)=C(C)NC3=C2C(=O)c2ccccc23)cc1OCC (configuration not stated) ?
Sm TGR inh: 22.4µM*; FMDV antiviral: -24.9%; VACV mCherry inh: -27.4%; VACV Venus inh: -18.7%; HCMV inh: -28.8

Results for Nc1ncnc2c1nc(-c1ccccc1)n2C1OC(CO)C(O)C1O (configuration not stated) ?
FMDV antiviral: -8.5%; VACV mCherry inh: 5.9%; VACV Venus inh: 0.5%; HCMV inh: 11.0

What do the screens show for `Cc1cccc(-c2n[nH]c(=S)n2/N=C/C=C/c2ccco2)c1`?
Sm TGR inh: 11.2µM*; FMDV antiviral: 0.6%; HCV inh: -0.2%; HCMV inh: 46.1

What do the screens show for `CCCc1nc(Cl)c(C#N)c2c1CCCC2`?
Sm TGR inh: 25.1µM*; FMDV antiviral: -7.6%; VACV mCherry inh: -7.8%; HCV inh: inconclusive; VACV Venus inh: -8.6%; HCMV inh: -37.7

What do the screens show for `CCCCCCC[C@@H](C/C=C/CCC(=O)O)OC`?
FMDV antiviral: -11.4%; VACV mCherry inh: inactive; HCV inh: -2.7%; VACV Venus inh: 0.0%; HCMV inh: 1.5

Results for Cc1ccc(C(=O)/C=C/c2ccc(Br)cc2)o1 ?
Sm TGR inh: -0.4%; FMDV antiviral: -22.2%; HCV inh: inconclusive; HCMV inh: 31.0

Results for CCCOc1ccc(N2C(=O)CC(N3CCCC(C(=O)N4CCCC4)C3)C2=O)cc1 (configuration not stated) ?
Sm TGR inh: 35.5µM*; FMDV antiviral: 2.0%; VACV mCherry inh: inactive; HCV inh: inconclusive; VACV Venus inh: -11.7%; HCMV inh: -5.6

How did COc1ccc(C(=O)NC(=S)NNC(=O)COc2ccccc2)cc1 do in these assays?
FMDV antiviral: 28.2µM*; VACV mCherry inh: inconclusive; HCV inh: -25.6%; VACV Venus inh: -14.8%; HCMV inh: -22.3

What do the screens show for `N#CCc1c(C#N)c(N)nc(N2CCN(S(=O)(=O)c3ccccc3F)CC2)c1C#N`?
Sm TGR inh: -2.7%; FMDV antiviral: -26.5%; VACV mCherry inh: inactive; HCV inh: inconclusive; VACV Venus inh: -4.0%; HCMV inh: 28.7

How did COc1cc(OC)cc(C(=O)N2CCN(c3ccccn3)CC2)c1 do in these assays?
Sm TGR inh: 10.1%; FMDV antiviral: -5.7%; VACV mCherry inh: -18.9%; HCV inh: 29.5%; VACV Venus inh: 3.3%; HCMV inh: inconclusive

How did NS(=O)(=O)c1cccc(NC(=O)Cn2nc(C(=O)O)c3ccccc3c2=O)c1 do in these assays?
Sm TGR inh: 6.1%; FMDV antiviral: 15.0%; VACV mCherry inh: -15.6%; HCV inh: 21.5%; VACV Venus inh: -17.5%; HCMV inh: -32.0

What do the screens show for `Cc1nn(CC(=O)Nc2c(C)n(C)n(-c3ccccc3)c2=O)c(C)c1[N+](=O)[O-]`?
Sm TGR inh: 0.0%; FMDV antiviral: -15.9%; VACV mCherry inh: -0.8%; HCV inh: 26.3%; VACV Venus inh: -8.8%; HCMV inh: -10.0

Results for O=C(COc1ccc(F)cc1)Nc1nnc(C2CCCCC2)s1 ?
Sm TGR inh: -7.1%; FMDV antiviral: 9.6%; VACV mCherry inh: -12.2%; HCV inh: 1.6%; VACV Venus inh: -0.9%; HCMV inh: -33.8

What do the screens show for `Cn1cc([N+](=O)[O-])c(C(=O)Nc2ccn(C34CC5CC(CC(C5)C3)C4)n2)n1`?
Sm TGR inh: 1.1%; FMDV antiviral: -17.2%; VACV mCherry inh: -4.5%; HCV inh: 2.4%; VACV Venus inh: -1.7%; HCMV inh: -94.7*

What do the screens show for `COc1ccc2[nH]c(CN3CCC(CO)(CCOc4ccccc4)CC3)c(C)c2c1`?
Sm TGR inh: -29.3%; FMDV antiviral: -24.9%; VACV mCherry inh: -28.6%; HCV inh: 10µM*; VACV Venus inh: -10.9%; HCMV inh: inconclusive

Results for Cc1noc(C)c1S(=O)(=O)Nc1ccc2c(c1)C(=O)N([C@@H](C)CO)C[C@@H](C)[C@@H](CN(C)CC1CCCCC1)OCCCC[C@@H](C)O2 ?
FMDV antiviral: -6.1%; VACV mCherry inh: inconclusive; VACV Venus inh: -23.7%; HCMV inh: -14.5

How did Cc1ccc(-c2nnc(N3CCN(C(=O)COc4ccccc4)CC3)c3ccccc23)cc1 do in these assays?
Sm TGR inh: 2.7%; FMDV antiviral: inconclusive; HCV inh: 12.6µM*; HCMV inh: inconclusive

What do the screens show for `CC1=NN(c2ccccc2)C(=O)/C1=C\c1cc(C)n(-c2ccccc2)c1C`?
Sm TGR inh: -3.9%; FMDV antiviral: 16.2%; VACV mCherry inh: -14.5%; HCV inh: inconclusive; VACV Venus inh: -0.7%; HCMV inh: inconclusive

What do the screens show for `CC(=O)c1ccc2c(c1)C1C(Cl)C(Sc3ccccc3[N+](=O)[O-])CC1C(c1ccccc1[N+](=O)[O-])N2` (configuration not stated)?
Sm TGR inh: -3.9%; FMDV antiviral: -24.5%; VACV mCherry inh: -16.3%; HCV inh: 2.24µM*; VACV Venus inh: -23.2%; HCMV inh: -87.9*

How did Cn1c(O)c(N=NC(=S)Nc2ccccc2F)c2cc(S(=O)(=O)N3CCOCC3)ccc21 do in these assays?
Sm TGR inh: -1.5%; FMDV antiviral: inconclusive; VACV mCherry inh: -9.1%; HCV inh: inconclusive; VACV Venus inh: -2.2%; HCMV inh: -63.1*

What do the screens show for `O=C(NCCCCN1CCN(c2cccc(Cl)c2Cl)CC1)c1ccc2c(c1)Cc1ccccc1-2`?
FMDV antiviral: -11.8%

How did Cc1nnc(NC(=O)CC23CC4CC(CC(C4)C2)C3)s1 do in these assays?
Sm TGR inh: 1.8%; FMDV antiviral: -22.4%; VACV mCherry inh: 26.2%; HCV inh: -5.3%; VACV Venus inh: 10.0%; HCMV inh: 27.6

What do the screens show for `N#C/C(=C\C=C\c1ccccc1[N+](=O)[O-])C(=O)NC1CCCCC1`?
Sm TGR inh: -0.8%; FMDV antiviral: 25.1µM*; VACV mCherry inh: inconclusive; HCV inh: inconclusive; VACV Venus inh: inconclusive

How did Cc1ccc(S(=O)(=O)c2nc(NCCN(C)C)sc2Cl)cc1 do in these assays?
Sm TGR inh: -19.2%; FMDV antiviral: -20.7%; HCV inh: -17.5%; HCMV inh: inconclusive

Source: PubChem
